Tests used:
Assay in all cases: DAPPL (digital affinity profiling via proximity ligation, sequencing); 10 mM Tris-HCl pH 7.5, 50 mM NaCl, 1 mM DTT, 4% glycerol, room temperature, 30 min; GST-TFs on glutathione beads, 16-mer random dsDNA library, 0.1% formaldehyde crosslink after washing; high values mean tight binding
FEV = target: T1, FEV (Homo sapiens, UniProt Q99581 1-238); settings: protein: recombinant; tags: N-terminal GST; dsDNA, one strand shown
T1 sequence: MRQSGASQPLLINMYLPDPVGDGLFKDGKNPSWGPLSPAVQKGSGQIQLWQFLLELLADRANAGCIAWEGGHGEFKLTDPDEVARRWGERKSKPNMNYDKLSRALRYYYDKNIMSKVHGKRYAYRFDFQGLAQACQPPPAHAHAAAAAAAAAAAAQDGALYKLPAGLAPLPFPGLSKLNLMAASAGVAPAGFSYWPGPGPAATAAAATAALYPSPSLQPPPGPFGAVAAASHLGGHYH
Outline: (§1)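 After expression in yeast as GST fusions, human transcription factors were bound to glutathione beads, DNA-barcoded and mixed with a tag-only sample. The pools were incubated with 200 nmole of a 16-mer random double-stranded DNA library in Tris/NaCl/DTT/glycerol buffer (30 min, room temperature), washed and crosslinked with 0.1% formaldehyde. Proximity ligation with BsaI/T4 ligase ran for 1 h at 37 °C, before PCR amplification and sequencing on an Illumina NextSeq500. Binding signal is a hexamer's read frequency for a factor divided by its frequency for the tag-only sample.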

ETV5 = ETV5 (Homo sapiens, UniProt P41161 1-510); settings: protein: recombinant; tags: N-terminal GST; dsDNA, one strand shown
Outline: as §1

HSF1 = HSF1 (Homo sapiens, UniProt Q00613 1-529); settings: protein: recombinant; tags: N-terminal GST; chain copies: 3; dsDNA, one strand shown
Outline: as §1

SPIC = target: T2, SPIC (Homo sapiens, UniProt Q8N5J4 1-248); settings: protein: recombinant; tags: N-terminal GST; dsDNA, one strand shown
T2 sequence: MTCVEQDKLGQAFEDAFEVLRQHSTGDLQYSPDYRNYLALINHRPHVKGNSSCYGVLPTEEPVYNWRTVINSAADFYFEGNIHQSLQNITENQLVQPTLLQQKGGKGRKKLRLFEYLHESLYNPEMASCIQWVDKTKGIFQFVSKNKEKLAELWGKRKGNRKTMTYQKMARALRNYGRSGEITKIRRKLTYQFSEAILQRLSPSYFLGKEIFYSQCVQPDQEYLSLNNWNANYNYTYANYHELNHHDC
Outline: as §1

ELF4 = ELF4 (Homo sapiens, UniProt Q99607 1-663); settings: protein: recombinant; tags: N-terminal GST; dsDNA, one strand shown
Outline: as §1

ELK4 = target: T3, ELK4 (Homo sapiens, UniProt P28324-2 1-405); settings: protein: recombinant; tags: N-terminal GST; dsDNA, one strand shown
T3 sequence: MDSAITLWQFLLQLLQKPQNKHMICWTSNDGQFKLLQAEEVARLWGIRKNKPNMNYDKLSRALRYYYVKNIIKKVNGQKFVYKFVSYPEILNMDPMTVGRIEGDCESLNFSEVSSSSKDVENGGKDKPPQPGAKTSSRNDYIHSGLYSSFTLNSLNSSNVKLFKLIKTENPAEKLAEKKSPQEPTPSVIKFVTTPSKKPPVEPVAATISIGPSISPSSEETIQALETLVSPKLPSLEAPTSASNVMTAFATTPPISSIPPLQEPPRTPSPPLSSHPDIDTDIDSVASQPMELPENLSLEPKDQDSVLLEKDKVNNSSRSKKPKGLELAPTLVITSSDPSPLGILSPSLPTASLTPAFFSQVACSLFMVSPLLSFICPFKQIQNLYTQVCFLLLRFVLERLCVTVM
Outline: as §1

ETV2 = target: T4, ETV2 (Homo sapiens, UniProt O00321 1-342); settings: protein: recombinant; tags: N-terminal GST; dsDNA, one strand shown
T4 sequence: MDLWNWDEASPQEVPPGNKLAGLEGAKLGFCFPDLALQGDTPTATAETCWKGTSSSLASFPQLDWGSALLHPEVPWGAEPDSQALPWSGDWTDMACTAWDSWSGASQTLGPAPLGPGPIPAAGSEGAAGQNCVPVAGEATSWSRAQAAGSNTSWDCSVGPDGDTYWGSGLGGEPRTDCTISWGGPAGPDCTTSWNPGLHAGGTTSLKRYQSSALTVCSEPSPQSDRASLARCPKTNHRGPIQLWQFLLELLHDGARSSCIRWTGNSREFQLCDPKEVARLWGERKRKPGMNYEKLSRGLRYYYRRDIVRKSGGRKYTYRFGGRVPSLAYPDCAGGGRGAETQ
Outline: as §1

ELF3 = target: T5, ELF3 (Homo sapiens, UniProt P78545 1-371); settings: protein: recombinant; tags: N-terminal GST; dsDNA, one strand shown
T5 sequence: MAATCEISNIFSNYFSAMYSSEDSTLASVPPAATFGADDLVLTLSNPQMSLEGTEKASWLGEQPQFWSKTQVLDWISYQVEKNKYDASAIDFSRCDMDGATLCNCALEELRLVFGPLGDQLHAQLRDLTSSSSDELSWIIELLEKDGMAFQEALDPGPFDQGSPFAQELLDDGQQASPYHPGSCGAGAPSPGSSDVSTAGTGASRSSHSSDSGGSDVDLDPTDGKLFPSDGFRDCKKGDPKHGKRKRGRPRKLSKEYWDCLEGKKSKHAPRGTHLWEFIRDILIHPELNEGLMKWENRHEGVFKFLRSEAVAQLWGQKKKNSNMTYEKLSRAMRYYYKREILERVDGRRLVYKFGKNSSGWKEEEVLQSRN
Outline: as §1

CRX = CRX (Homo sapiens, UniProt O43186 1-299); settings: protein: recombinant; tags: N-terminal GST; dsDNA, one strand shown
Outline: as §1

ETV1 = ETV1 (Homo sapiens, UniProt P50549 1-477); settings: protein: recombinant; tags: N-terminal GST; dsDNA, one strand shown
Outline: as §1

ERF = target: T6, ERF (Homo sapiens, UniProt P50548 1-548); settings: protein: recombinant; tags: N-terminal GST; dsDNA, one strand shown
T6 sequence: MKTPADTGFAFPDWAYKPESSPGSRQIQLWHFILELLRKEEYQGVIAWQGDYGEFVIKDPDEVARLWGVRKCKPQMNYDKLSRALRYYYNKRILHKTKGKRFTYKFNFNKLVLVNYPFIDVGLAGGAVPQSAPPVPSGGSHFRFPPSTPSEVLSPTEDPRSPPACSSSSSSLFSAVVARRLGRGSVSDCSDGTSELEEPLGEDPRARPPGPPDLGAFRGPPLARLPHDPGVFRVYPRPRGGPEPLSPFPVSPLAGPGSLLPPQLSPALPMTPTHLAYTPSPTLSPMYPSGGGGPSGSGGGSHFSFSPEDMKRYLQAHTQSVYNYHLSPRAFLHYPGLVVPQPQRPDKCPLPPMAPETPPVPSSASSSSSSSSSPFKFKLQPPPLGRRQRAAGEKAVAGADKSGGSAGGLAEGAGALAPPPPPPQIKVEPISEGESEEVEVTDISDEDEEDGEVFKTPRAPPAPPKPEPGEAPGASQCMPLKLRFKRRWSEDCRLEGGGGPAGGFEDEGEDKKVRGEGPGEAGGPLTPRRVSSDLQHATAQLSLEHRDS
Outline: as §1

ETV3L = target: T7, ETV3L (Homo sapiens, UniProt Q6ZN32 1-361); settings: protein: recombinant; tags: N-terminal GST; dsDNA, one strand shown
T7 sequence: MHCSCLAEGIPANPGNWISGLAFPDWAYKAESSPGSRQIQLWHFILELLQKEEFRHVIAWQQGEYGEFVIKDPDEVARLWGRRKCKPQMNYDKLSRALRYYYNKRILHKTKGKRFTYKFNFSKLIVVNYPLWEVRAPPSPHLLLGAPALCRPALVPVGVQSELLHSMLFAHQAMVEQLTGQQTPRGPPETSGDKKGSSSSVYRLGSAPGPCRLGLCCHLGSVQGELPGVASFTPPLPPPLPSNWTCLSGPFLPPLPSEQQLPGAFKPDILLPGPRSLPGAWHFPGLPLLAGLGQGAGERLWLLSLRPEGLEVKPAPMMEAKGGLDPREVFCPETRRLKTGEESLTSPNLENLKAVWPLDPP
Outline: as §1

ETS2 = target: T8, ETS2 (Homo sapiens, UniProt P15036 1-469); settings: protein: recombinant; tags: N-terminal GST; dsDNA, one strand shown
T8 sequence: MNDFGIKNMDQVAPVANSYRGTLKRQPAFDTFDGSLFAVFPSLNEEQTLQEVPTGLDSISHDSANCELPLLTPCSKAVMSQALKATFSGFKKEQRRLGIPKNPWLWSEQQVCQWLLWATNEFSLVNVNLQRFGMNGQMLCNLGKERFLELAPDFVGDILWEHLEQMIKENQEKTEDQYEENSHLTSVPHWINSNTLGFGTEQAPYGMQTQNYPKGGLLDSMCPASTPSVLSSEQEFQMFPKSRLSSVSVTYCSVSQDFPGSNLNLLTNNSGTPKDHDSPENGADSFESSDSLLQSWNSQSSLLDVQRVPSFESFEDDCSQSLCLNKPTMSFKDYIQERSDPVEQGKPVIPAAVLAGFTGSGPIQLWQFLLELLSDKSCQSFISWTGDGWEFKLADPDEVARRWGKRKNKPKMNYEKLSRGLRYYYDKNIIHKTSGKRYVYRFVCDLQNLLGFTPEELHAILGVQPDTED
Outline: as §1

SPDEF = target: T9, SPDEF (Homo sapiens, UniProt O95238 1-335); settings: protein: recombinant; tags: N-terminal GST; dsDNA, one strand shown
T9 sequence: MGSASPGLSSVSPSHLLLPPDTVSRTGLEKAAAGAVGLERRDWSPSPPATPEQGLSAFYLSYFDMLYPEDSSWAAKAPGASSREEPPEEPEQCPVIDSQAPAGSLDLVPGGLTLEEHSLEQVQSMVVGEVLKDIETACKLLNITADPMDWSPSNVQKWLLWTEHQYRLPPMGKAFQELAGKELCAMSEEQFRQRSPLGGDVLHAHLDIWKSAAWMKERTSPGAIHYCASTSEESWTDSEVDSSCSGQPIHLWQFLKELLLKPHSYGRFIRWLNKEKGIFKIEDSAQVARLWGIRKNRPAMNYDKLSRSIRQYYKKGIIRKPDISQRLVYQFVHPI
Outline: as §1

ETV7 = target: T10, ETV7 (Homo sapiens, UniProt Q9Y603 1-341); settings: protein: recombinant; tags: N-terminal GST; dsDNA, one strand shown
T10 sequence: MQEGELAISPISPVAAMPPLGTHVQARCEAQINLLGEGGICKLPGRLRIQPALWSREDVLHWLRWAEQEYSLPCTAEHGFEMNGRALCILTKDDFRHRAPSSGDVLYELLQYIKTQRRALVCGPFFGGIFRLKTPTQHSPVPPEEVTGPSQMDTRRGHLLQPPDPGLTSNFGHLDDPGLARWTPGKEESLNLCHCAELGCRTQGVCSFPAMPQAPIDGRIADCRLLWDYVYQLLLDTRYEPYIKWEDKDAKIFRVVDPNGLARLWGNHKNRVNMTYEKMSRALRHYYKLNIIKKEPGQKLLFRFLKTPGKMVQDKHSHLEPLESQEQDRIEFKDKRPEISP
Outline: as §1

ELF5 = target: T11, ELF5 (Homo sapiens, UniProt Q9UKW6-2 1-255); settings: protein: recombinant; tags: N-terminal GST; dsDNA, one strand shown
T11 sequence: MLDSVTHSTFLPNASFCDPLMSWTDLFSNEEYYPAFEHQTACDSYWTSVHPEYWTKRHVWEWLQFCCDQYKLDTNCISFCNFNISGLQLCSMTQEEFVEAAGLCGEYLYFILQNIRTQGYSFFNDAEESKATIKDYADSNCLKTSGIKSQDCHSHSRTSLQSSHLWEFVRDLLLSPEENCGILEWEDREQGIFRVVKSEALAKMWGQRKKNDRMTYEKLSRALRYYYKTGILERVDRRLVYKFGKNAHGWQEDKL
Outline: as §1

ETV3 = target: T12, ETV3 (Homo sapiens, UniProt P41162-2 1-143); settings: protein: recombinant; tags: N-terminal GST; dsDNA, one strand shown
T12 sequence: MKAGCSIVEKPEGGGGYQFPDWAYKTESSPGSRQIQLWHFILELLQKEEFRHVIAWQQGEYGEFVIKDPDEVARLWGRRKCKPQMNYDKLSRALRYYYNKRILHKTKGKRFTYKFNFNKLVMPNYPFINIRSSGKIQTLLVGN
Outline: as §1

ETV6 = ETV6 (Homo sapiens, UniProt P41212 1-452); settings: protein: recombinant; tags: N-terminal GST; dsDNA, one strand shown
Outline: as §1

ETV6, sequence (P41212 whole entry): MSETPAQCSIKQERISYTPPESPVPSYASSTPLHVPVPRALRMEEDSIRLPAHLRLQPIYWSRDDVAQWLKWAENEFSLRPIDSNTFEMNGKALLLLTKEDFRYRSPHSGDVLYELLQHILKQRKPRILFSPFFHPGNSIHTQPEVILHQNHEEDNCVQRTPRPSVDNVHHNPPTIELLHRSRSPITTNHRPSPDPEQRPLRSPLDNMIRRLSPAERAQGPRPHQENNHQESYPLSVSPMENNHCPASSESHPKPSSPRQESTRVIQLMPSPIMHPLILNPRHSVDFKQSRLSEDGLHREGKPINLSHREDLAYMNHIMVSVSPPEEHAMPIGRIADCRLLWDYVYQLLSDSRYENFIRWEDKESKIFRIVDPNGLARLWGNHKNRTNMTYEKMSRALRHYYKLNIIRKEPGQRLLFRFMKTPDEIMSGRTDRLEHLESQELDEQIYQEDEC
ETV1, sequence (P50549 whole entry): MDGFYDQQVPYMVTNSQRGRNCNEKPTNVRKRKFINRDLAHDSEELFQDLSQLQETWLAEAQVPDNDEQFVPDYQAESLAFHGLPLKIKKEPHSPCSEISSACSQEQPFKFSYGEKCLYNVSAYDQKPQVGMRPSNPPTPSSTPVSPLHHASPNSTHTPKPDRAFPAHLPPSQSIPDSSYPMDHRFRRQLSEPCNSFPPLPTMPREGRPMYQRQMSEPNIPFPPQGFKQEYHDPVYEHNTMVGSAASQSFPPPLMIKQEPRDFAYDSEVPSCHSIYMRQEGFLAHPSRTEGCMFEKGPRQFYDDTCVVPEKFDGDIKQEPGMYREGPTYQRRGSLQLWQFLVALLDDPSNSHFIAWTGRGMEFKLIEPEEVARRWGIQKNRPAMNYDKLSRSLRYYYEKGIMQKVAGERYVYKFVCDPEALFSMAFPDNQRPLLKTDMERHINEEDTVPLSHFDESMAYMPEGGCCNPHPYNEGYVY
CRX, sequence (O43186 whole entry): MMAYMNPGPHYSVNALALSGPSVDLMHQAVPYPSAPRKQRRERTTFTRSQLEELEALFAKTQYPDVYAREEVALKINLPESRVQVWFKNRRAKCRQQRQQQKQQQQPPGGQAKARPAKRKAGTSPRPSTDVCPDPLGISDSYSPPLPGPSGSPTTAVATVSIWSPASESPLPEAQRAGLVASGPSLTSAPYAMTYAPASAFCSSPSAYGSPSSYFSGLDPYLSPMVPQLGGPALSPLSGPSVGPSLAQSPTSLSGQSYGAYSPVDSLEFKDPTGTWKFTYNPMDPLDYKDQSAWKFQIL
HSF1, sequence (Q00613 whole entry): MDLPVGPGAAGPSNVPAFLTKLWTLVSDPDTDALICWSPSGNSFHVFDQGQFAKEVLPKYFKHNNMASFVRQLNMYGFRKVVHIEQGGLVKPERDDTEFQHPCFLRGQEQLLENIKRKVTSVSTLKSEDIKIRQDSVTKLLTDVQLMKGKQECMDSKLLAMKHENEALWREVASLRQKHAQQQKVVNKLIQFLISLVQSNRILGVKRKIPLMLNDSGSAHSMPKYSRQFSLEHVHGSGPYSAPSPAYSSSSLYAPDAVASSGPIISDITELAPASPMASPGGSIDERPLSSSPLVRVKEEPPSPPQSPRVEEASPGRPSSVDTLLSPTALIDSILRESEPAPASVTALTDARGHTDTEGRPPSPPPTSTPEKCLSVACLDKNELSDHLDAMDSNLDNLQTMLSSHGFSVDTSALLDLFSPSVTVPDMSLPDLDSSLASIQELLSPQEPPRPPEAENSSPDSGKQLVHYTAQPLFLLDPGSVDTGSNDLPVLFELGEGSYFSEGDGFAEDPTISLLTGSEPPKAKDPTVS
ETV5, sequence (P41161 whole entry): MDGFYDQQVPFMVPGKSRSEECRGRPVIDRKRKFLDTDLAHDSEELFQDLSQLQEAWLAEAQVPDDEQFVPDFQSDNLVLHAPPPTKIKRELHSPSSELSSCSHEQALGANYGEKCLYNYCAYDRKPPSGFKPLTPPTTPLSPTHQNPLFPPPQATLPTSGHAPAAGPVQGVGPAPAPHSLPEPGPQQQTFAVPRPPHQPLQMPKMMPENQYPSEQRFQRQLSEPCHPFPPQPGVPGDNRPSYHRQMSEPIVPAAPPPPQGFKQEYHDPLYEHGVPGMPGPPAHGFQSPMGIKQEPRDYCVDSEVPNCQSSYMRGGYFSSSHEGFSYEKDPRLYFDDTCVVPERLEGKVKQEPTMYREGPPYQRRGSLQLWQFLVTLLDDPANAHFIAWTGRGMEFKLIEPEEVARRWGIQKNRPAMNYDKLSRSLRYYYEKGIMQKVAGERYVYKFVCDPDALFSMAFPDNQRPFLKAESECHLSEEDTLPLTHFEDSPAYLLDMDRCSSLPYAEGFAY
ELF4, sequence (Q99607 whole entry): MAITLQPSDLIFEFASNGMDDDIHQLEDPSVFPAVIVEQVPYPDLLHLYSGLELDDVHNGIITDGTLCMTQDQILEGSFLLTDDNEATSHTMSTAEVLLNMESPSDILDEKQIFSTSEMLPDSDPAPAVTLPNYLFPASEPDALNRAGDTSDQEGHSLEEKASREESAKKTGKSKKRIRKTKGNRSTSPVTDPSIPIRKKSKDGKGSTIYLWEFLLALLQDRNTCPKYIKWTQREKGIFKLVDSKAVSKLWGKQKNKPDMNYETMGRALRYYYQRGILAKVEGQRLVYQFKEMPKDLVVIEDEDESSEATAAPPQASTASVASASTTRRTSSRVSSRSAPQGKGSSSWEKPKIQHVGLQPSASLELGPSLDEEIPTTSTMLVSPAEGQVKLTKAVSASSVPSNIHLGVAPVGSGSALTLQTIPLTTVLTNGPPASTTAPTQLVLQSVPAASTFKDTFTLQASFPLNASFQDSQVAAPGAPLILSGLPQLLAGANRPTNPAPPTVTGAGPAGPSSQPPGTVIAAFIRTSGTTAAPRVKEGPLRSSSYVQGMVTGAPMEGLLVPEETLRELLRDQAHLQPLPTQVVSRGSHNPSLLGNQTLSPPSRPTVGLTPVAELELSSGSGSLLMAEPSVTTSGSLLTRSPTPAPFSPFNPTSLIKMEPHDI

Row | Sequence | binding signal (FEV) | binding signal (ETV5) | binding signal (HSF1) | binding signal (SPIC) | binding signal (ELF4) | binding signal (ELK4) | binding signal (ETV2) | binding signal (ELF3) | binding signal (CRX) | binding signal (ETV1) | binding signal (ERF) | binding signal (ETV3L) | binding signal (ETS2) | binding signal (SPDEF) | binding signal (ETV7) | binding signal (ELF5) | binding signal (ETV3) | binding signal (ETV6)
1 | CTAAGA | 1.08 fold enrichment (6-mer frequency, TF over GST control) | 1.24 fold enrichment (6-mer frequency, TF over GST control) | 1.64 fold enrichment (6-mer frequency, TF over GST control) | 1.18 fold enrichment (6-mer frequency, TF over GST control) | 1.27 fold enrichment (6-mer frequency, TF over GST control) | 1.16 fold enrichment (6-mer frequency, TF over GST control) | 1.2 fold enrichment (6-mer frequency, TF over GST control) | 1.24 fold enrichment (6-mer frequency, TF over GST control) | 2.05 fold enrichment (6-mer frequency, TF over GST control) | 1.22 fold enrichment (6-mer frequency, TF over GST control) | 1.08 fold enrichment (6-mer frequency, TF over GST control) | 1.21 fold enrichment (6-mer frequency, TF over GST control) | 1.17 fold enrichment (6-mer frequency, TF over GST control) | 1.15 fold enrichment (6-mer frequency, TF over GST control) | 1.25 fold enrichment (6-mer frequency, TF over GST control) | 1.2 fold enrichment (6-mer frequency, TF over GST control) | 1.17 fold enrichment (6-mer frequency, TF over GST control) | 1.23 fold enrichment (6-mer frequency, TF over GST control)
2 | TTGCCT | 1.19 fold enrichment (6-mer frequency, TF over GST control) | 1.22 fold enrichment (6-mer frequency, TF over GST control) | 1.13 fold enrichment (6-mer frequency, TF over GST control) | 1.42 fold enrichment (6-mer frequency, TF over GST control) | 1.29 fold enrichment (6-mer frequency, TF over GST control) | 1.2 fold enrichment (6-mer frequency, TF over GST control) | 1.19 fold enrichment (6-mer frequency, TF over GST control) | 1.42 fold enrichment (6-mer frequency, TF over GST control) | 1.16 fold enrichment (6-mer frequency, TF over GST control) | 1.37 fold enrichment (6-mer frequency, TF over GST control) | 1.18 fold enrichment (6-mer frequency, TF over GST control) | 1.34 fold enrichment (6-mer frequency, TF over GST control) | 1.24 fold enrichment (6-mer frequency, TF over GST control) | 1.18 fold enrichment (6-mer frequency, TF over GST control) | 1.23 fold enrichment (6-mer frequency, TF over GST control) | 1.19 fold enrichment (6-mer frequency, TF over GST control) | 1.14 fold enrichment (6-mer frequency, TF over GST control) | 1.1 fold enrichment (6-mer frequency, TF over GST control)
